# Data reported in the supplement of paper PMC9694430.
# Counter-ions that a name gives are not always drawn.
# What was measured:
# Assay in all cases: thermal shift delta Tm vs DMSO control; higher = stronger stabilization (binding)
# Settings in all cases: 12.5 µM; protein concentration 2 µM
# [1] = test system: LOC_OS01G01410-cb001
# How it was run: (§1)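 Thermal shift values come from differential scanning fluorimetry on purified rice kinase domains made in E. coli, with melting temperatures obtained from Boltzmann fits. Samples of 19.5 μl held 2 μM kinase, 100 mM potassium phosphate pH 7.5, 150 mM NaCl, 10% glycerol, 5 × SYPRO Orange and compound in DMSO, and were heated from 25°C to 95°C at 0.05°C/s. Each shift is a triplicate mean relative to the DMSO-only protein sample.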
# [2] = test system: LOC_OS01G02750-cb003
# How it was run: as §1
# [3] = test system: LOC_OS01G10900-cb004
# How it was run: as §1
# [4] = test system: LOC_OS01G13800-cb001
# How it was run: as §1
# [5] = test system: LOC_OS01G14860-cb001
# How it was run: as §1
# [6] = test system: LOC_OS01G21960-cb002
# How it was run: as §1
# [7] = test system: LOC_OS01G39600-cb002
# How it was run: as §1
# [8] = test system: LOC_OS01G48390-cb002
# How it was run: as §1
# [9] = test system: LOC_OS01G51400-cb002
# How it was run: as §1
# [10] = test system: T1, LOC_OS01G52050-cb004
# T1 sequence (whole entry): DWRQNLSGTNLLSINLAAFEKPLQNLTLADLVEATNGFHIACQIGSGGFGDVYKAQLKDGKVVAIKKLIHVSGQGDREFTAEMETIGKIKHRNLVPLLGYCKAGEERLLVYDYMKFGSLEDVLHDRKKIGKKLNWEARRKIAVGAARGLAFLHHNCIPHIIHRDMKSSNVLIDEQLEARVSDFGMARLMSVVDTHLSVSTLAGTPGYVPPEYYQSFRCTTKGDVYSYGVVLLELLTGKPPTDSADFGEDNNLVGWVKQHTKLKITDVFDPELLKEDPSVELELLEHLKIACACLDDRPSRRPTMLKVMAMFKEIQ
# How it was run: as §1
# [11] = test system: LOC_OS01G57100-cb003
# How it was run: as §1
# [12] = test system: LOC_OS01G60330-cb001
# How it was run: as §1
# [13] = test system: LOC_OS01G60700-cb002
# How it was run: as §1
# [14] = test system: LOC_OS01G63280-cb003
# How it was run: as §1
# [15] = test system: LOC_OS01G67340-cb003
# How it was run: as §1
# [16] = test system: LOC_OS01G70970-cb002
# How it was run: as §1
# [17] = test system: LOC_OS02G07810-cb001
# How it was run: as §1
# [18] = test system: LOC_OS02G08530-cb003
# How it was run: as §1
# [19] = test system: LOC_OS02G14120-cb001
# How it was run: as §1
# [20] = test system: LOC_OS02G17970-cb001
# How it was run: as §1
# 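Also: purified Escherichia coli-expressed rice kinase domain construct.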
SMILES,thermal shift delta Tm [1],thermal shift delta Tm [2],thermal shift delta Tm [3],thermal shift delta Tm [4],thermal shift delta Tm [5],thermal shift delta Tm [6],thermal shift delta Tm [7],thermal shift delta Tm [8],thermal shift delta Tm [9],thermal shift delta Tm [10],thermal shift delta Tm [11],thermal shift delta Tm [12],thermal shift delta Tm [13],thermal shift delta Tm [14],thermal shift delta Tm [15],thermal shift delta Tm [16],thermal shift delta Tm [17],thermal shift delta Tm [18],thermal shift delta Tm [19],thermal shift delta Tm [20]
CN1CCN(Cc2ccc(-c3cnc4[nH]cc(-c5ccc6[nH]ccc6c5)c4c3)cc2)CC1,3.79 °C,5.34 °C,4.45 °C,-0.19 °C,4.87 °C,4.44 °C,9 °C,3.1 °C,0.11 °C,9.93 °C,2.72 °C,5.96 °C,2.47 °C,7.33 °C,7.26 °C,10.2 °C,1.34 °C,5.47 °C,10.8 °C,0.97 °C
CO[C@H]1C[C@@H]2CC[C@@H](C)[C@@](O)(O2)C(=O)C(=O)N2CCCC[C@H]2C(=O)O[C@H]([C@H](C)C[C@@H]2CC[C@@H](OCCO)[C@H](OC)C2)CC(=O)[C@H](C)/C=C(\C)[C@@H](O)[C@@H](OC)C(=O)[C@H](C)C[C@H](C)/C=C/C=C/C=C/1C [Everolimus (RAD001)],1.13 °C,-1.72 °C,0.03 °C,0.16 °C,-0.41 °C,0.16 °C,0.54 °C,0.33 °C,-0.03 °C,0.35 °C,0.99 °C,1.72 °C,0.6 °C,0.26 °C,-0.17 °C,-0.1 °C,0.75 °C,0.55 °C,1.17 °C,0.76 °C
CN1CC(O)C2=C/C(=N/NC(N)=O)C(=O)C=C21 (stereo not given) [Carbazochrome],0.3 °C,0.81 °C,-0.04 °C,-0.31 °C,0.31 °C,0.23 °C,0.14 °C,-0.01 °C,0.5 °C,-1.17 °C,-0.08 °C,0.07 °C,0.11 °C,-0.22 °C,-0.39 °C,0.31 °C,-0.8 °C,0.45 °C,0.37 °C,-0.48 °C
O=C(Cc1ccc(-c2ccc(OCCN3CCOCC3)cc2)cn1)NCc1ccccc1,0.29 °C,-0.23 °C,-0.03 °C,-0.06 °C,0.06 °C,0.58 °C,-1.02 °C,0.31 °C,0.06 °C,-0.13 °C,1.17 °C,0.12 °C,1.18 °C,0.26 °C,0.62 °C,0.16 °C,0.92 °C,0.7 °C,0.08 °C,1.17 °C
Cc1cc([C@@H](C)Nc2ccccc2C(=O)O)c2nc(N3CCOCC3)cc(=O)n2c1,0.29 °C,1.55 °C,0.27 °C,0.31 °C,0.56 °C,1.03 °C,0.03 °C,0.29 °C,0.07 °C,0.43 °C,1.15 °C,0.75 °C,0.5 °C,0.68 °C,-0.15 °C,0 °C,1.33 °C,0.42 °C,-0.15 °C,0.98 °C
CN1CCN(c2ccc3nc(-c4c(N)c5c(F)cccc5[nH]c4=O)[nH]c3c2)CC1 [Dovitinib (TKI258) Lactate],5.96 °C,2.78 °C,4.81 °C,1.06 °C,2.06 °C,3.87 °C,4.79 °C,3.22 °C,1.02 °C,6.95 °C,1.26 °C,14.2 °C,1.84 °C,1.58 °C,7.49 °C,8.33 °C,0.88 °C,4.27 °C,6.8 °C,2 °C
Cc1ncc(CCCN(C)C)cc1Nc1ncc2c(n1)-c1ccc(C(F)(F)F)cc1NC(=S)C2,0.62 °C,1.24 °C,-0.4 °C,0.18 °C,0.59 °C,0.78 °C,-0.18 °C,1.07 °C,0.38 °C,1.48 °C,1.69 °C,0.92 °C,1.39 °C,0.8 °C,0.49 °C,0.65 °C,0.56 °C,1.89 °C,0.46 °C,1.61 °C
"Nc1nc2cc(-c3ccc4ncc(C(=O)N5CCOCC5)n4c3)ccc2o1 [Serabelisib (INK-1117,MLN-1117,TAK-117)]",0.8 °C,1.57 °C,2.36 °C,0.43 °C,1.16 °C,0.81 °C,0.1 °C,0.39 °C,0.34 °C,3.87 °C,1.55 °C,0.93 °C,0.36 °C,0.07 °C,1.26 °C,1.33 °C,0.05 °C,1.17 °C,2.02 °C,0.23 °C
Nc1ncnc2n[nH]c(Nc3ccc(F)cc3)c12,1.74 °C,1.17 °C,1.94 °C,-0.28 °C,0.76 °C,1.31 °C,2.02 °C,1.2 °C,0.33 °C,1.46 °C,1 °C,1.15 °C,0.86 °C,3.22 °C,0.86 °C,0.93 °C,0.46 °C,1.06 °C,3.5 °C,0.76 °C
COc1cc2ncnc(Nc3ccc(Cl)cc3F)c2cc1OC,0.69 °C,0.81 °C,0.27 °C,0.26 °C,0.32 °C,0.85 °C,1.07 °C,0.9 °C,0.46 °C,0.58 °C,1.2 °C,0.41 °C,1.4 °C,0.51 °C,0.32 °C,0.2 °C,1.32 °C,1.3 °C,4.69 °C,1.1 °C
COc1cc2nccc(Oc3ccc(NC(=O)Nc4cc(C)on4)c(Cl)c3)c2cc1OC [Tivozanib (AV-951)],1.87 °C,1.12 °C,1.76 °C,0.05 °C,0.65 °C,0.54 °C,-0.67 °C,1.22 °C,-0.16 °C,6.73 °C,1.99 °C,1.29 °C,0.04 °C,1.3 °C,0.1 °C,0.66 °C,0.91 °C,1.02 °C,6.58 °C,0.14 °C
O=C(Nc1cccc(Cl)c1)Nc1ncc(CCNc2ncnc3ccsc23)s1 [SNS-314 Mesylate],3.62 °C,3.42 °C,2.72 °C,0.91 °C,2.61 °C,2.26 °C,2.71 °C,1.79 °C,0.41 °C,4.19 °C,2.62 °C,3.98 °C,1.44 °C,2.76 °C,0.53 °C,1.48 °C,2.27 °C,2.1 °C,4.25 °C,1.27 °C
